Results taken from the supplement of paper PMC10338343.
± gives the standard deviation.

Tested on: MILI (PIWIL2) piRISC loaded with L1MC piRNA (26 nt)
Test: pre-steady-state target cleavage rate (min^-1); guide: L1MC piRNA 5'p-UAACUAAAUACUAUGCAAGCUGUAGG; MIWI and MILI are mouse PIWI proteins and EfPiwi is from a freshwater sponge; tags in brackets are library labels; higher = faster piRNA-guided slicing of the target
Details: auxiliary factor: none (no GTSF1)
In short: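 The pre-steady-state cleavage rate was derived from a burst-and-steady-state fit of Cleave-'n-Seq data. For these assays, 1 nM active affinity-purified piRISC loaded with a single synthetic guide was mixed with […] a transcribed, DNA-blocked target RNA library in HEPES–potassium acetate buffer at 33 °C, with or without 500 nM GTSF1 partner protein, for 0–8 or 0–960 min. Sequencing counts of uncleaved targets were normalised to depth and to weakly complementary targets, and k3 was capped at 0.0001 min^-1 after three trials were pooled.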
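Also: 1 nM active piRISC with 0.1 nM target library at 33 °C single turnover.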

pre-steady-state target cleavage rate, < 0.0001:
UCCUGGAUGUCGAACGAUAGUUAUUUAGUUA
UCCUGGAUGUCGAACGUAAGUAUUUAGUAUA
UCCUGGAUCAGCUUGGAUAGUAUUUUCAAA
UCCUGGAUGUCGAAGCAUAGUUAAAUCAAA [g10:g16:cont:t1A]
UCCUGGAUGUCGAUCCUUAGUAUUUAGUUA

pre-steady-state target cleavage rate, 0.0037 ± 0.0027:
UCCUGGAUGUGCUUGCAUACUUUUUAGUUA
